# Measurements as given in PubChem BioAssay AID1159580 (chemical genetic matrix, 2015).
# Out of some 5,500 compounds screened, about 2,000 (36%) were called active. Not shown: some 18% with an inconclusive outcome. The list shows a part of the results. A number with no mark means an inactive call. No stated cut-off is given here; in the data, active means normalized growth mostly below about 0.91 (no sharp cut-off); inconclusive means no clear call, values can overlap the other calls; inactive means mostly above about 0.92.
# Assay: chemical genetic growth profiling, strain panel (AID 1159580);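 further: tested at 20 µM; growth read once vehicle control cultures reached saturation at 30 °C; 1 = growth at the plate median or of vehicle wells; lower values mean less growth of the strain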
# Conditions: growth OD
smiles,measurement,setting,value
C=CC(C)(O)CC/C=C(\C)CCC=C(C)C (stereo not drawn),normalized growth,"S. cerevisiae deletion strains, locus YKL009W, strain mrt4, hits give low values",0.952
same,normalized growth,"S. cerevisiae deletion strains, locus YKL068W, hits give low values",0.994
same,normalized growth,"S. cerevisiae deletion strains, locus YKL085W, strain MDH1 (second series), hits give low values",0.996
same,normalized growth,"S. cerevisiae deletion strains, locus YKL085W, strain MDH1, hits give low values",0.996
same,normalized growth,"S. cerevisiae deletion strains, locus YKL160W, strain elf1, hits give low values",0.903
same,normalized growth,"S. cerevisiae deletion strains, locus YKL190W, strain CNB1, hits give low values",0.97
same,normalized growth,"S. cerevisiae deletion strains, locus YKR001C, strain vps1, hits give low values",1
same,normalized growth,"S. cerevisiae deletion strains, locus YKR026C, strain gcn3, hits give low values",0.951
same,normalized growth,"S. cerevisiae deletion strains, locus YKR091W, strain srl3, hits give low values",0.97
same,normalized growth,"S. cerevisiae deletion strains, locus YLL001W, strain dnm1, hits give low values",0.978
same,normalized growth,"S. cerevisiae deletion strains, locus YLL026W, hits give low values",0.972
same,normalized growth,"S. cerevisiae deletion strains, locus YLL041C, strain sdh2, hits give low values",0.973
same,normalized growth,"S. cerevisiae deletion strains, locus YLR027C, strain aat2, hits give low values",0.967
same,normalized growth,"S. cerevisiae deletion strains, locus YLR039C, strain RIC1, hits give low values",0.882
same,normalized growth,"S. cerevisiae deletion strains, locus YLR058C, strain SHM2, hits give low values",0.949
same,normalized growth,"S. cerevisiae deletion strains, locus YLR102C, strain apc9, hits give low values",1
same,normalized growth,"S. cerevisiae deletion strains, locus YLR113W, strain HOG1, hits give low values",0.868
same,normalized growth,"S. cerevisiae deletion strains, locus YLR221C, strain rsa3, hits give low values",0.9 (active)
same,normalized growth,"S. cerevisiae deletion strains, locus YLR258W, strain gsy2, hits give low values",0.966
same,normalized growth,"S. cerevisiae deletion strains, locus YLR262C, strain YPT6 (second series), hits give low values",0.842 (active)
same,normalized growth,"S. cerevisiae deletion strains, locus YLR262C, strain YPT6, hits give low values",0.926
same,normalized growth,"S. cerevisiae deletion strains, locus YLR268W, strain sec22, hits give low values",1
same,normalized growth,"S. cerevisiae deletion strains, locus YLR320W, strain mms22, hits give low values",0.846 (active)
same,normalized growth,"S. cerevisiae deletion strains, locus YLR330W, strain CHS5, hits give low values",0.925
same,normalized growth,"S. cerevisiae deletion strains, locus YLR342W, strain FKS1 (second series), hits give low values",0.878
same,normalized growth,"S. cerevisiae deletion strains, locus YLR342W, strain FKS1, hits give low values",0.974
same,normalized growth,"S. cerevisiae deletion strains, locus YLR357W, strain rsc2, hits give low values",0.81 (active)
same,normalized growth,"S. cerevisiae deletion strains, locus YLR370C, strain arc18, hits give low values",0.921
same,normalized growth,"S. cerevisiae deletion strains, locus YLR371W, strain rom2, hits give low values",0.962
same,normalized growth,"S. cerevisiae deletion strains, locus YLR384C, strain iki3, hits give low values",0.98
same,normalized growth,"S. cerevisiae deletion strains, locus YLR418C, strain cdc73, hits give low values",0.911
same,normalized growth,"S. cerevisiae deletion strains, locus YML016C, strain PPZ1, hits give low values",0.996
same,normalized growth,"S. cerevisiae deletion strains, locus YML032C, strain rad52, hits give low values",0.926
same,normalized growth,"S. cerevisiae deletion strains, locus YML120C, strain ndi1, hits give low values",0.919
same,normalized growth,"S. cerevisiae deletion strains, locus YML124C, strain tub3, hits give low values",1.01
same,normalized growth,"S. cerevisiae deletion strains, locus YMR058W, strain fet3, hits give low values",0.95
same,normalized growth,"S. cerevisiae deletion strains, locus YMR078C, strain ctf18, hits give low values",1.01
same,normalized growth,"S. cerevisiae deletion strains, locus YMR125W, strain sto1, hits give low values",0.828 (active)
same,normalized growth,"S. cerevisiae deletion strains, locus YMR129W, hits give low values",0.967
same,normalized growth,"S. cerevisiae deletion strains, locus YMR205C, strain PFK2, hits give low values",0.911
same,normalized growth,"S. cerevisiae deletion strains, locus YMR223W, strain ubp8, hits give low values",0.957
same,normalized growth,"S. cerevisiae deletion strains, locus YMR231W, strain pep5, hits give low values",0.999
same,normalized growth,"S. cerevisiae deletion strains, locus YMR307W, strain GAS1, hits give low values",0.621
same,normalized growth,"S. cerevisiae deletion strains, locus YNL067W, strain RPL9B, hits give low values",0.943
same,normalized growth,"S. cerevisiae deletion strains, locus YNL071W, strain lat1, hits give low values",0.85 (active)
same,normalized growth,"S. cerevisiae deletion strains, locus YNL153C, strain GIM3, hits give low values",0.921
same,normalized growth,"S. cerevisiae deletion strains, locus YNL183C, strain NPR1, hits give low values",0.948
same,normalized growth,"S. cerevisiae deletion strains, locus YNL209W, strain ssb2, hits give low values",0.977
same,normalized growth,"S. cerevisiae deletion strains, locus YNL233W, strain BNI4, hits give low values",0.788 (active)
same,normalized growth,"S. cerevisiae deletion strains, locus YNL248C, strain rpa49, hits give low values",0.883 (active)
same,normalized growth,"S. cerevisiae deletion strains, locus YNL250W, strain rad50, hits give low values",0.994
same,normalized growth,"S. cerevisiae deletion strains, locus YNL271C, strain bni1, hits give low values",1
same,normalized growth,"S. cerevisiae deletion strains, locus YNL298W, strain CLA4, hits give low values",0.951
same,normalized growth,"S. cerevisiae deletion strains, locus YNL307C, strain MCK1, hits give low values",1
same,normalized growth,"S. cerevisiae deletion strains, locus YNL322C, strain KRE1 (second series), hits give low values",0.993
same,normalized growth,"S. cerevisiae deletion strains, locus YNR049C, strain mso1, hits give low values",0.966
same,normalized growth,"S. cerevisiae deletion strains, locus YNR052C, strain pop2, hits give low values",0.933
same,normalized growth,"S. cerevisiae deletion strains, locus YOL006C, strain TOP1, hits give low values",0.816
same,normalized growth,"S. cerevisiae deletion strains, locus YOL012C, strain htz1",0.833
same,normalized growth,"S. cerevisiae deletion strains, locus YOL147C, strain pex11, hits give low values",0.987
same,normalized growth,"S. cerevisiae deletion strains, locus YOR001W, strain rrp6, hits give low values",0.887 (active)
same,normalized growth,"S. cerevisiae deletion strains, locus YOR061W, strain CKA2, hits give low values",0.977
same,normalized growth,"S. cerevisiae deletion strains, locus YOR069W, strain VPS5, hits give low values",0.984
same,normalized growth,"S. cerevisiae deletion strains, locus YOR070C, strain gyp1, hits give low values",0.981
same,normalized growth,"S. cerevisiae deletion strains, locus YOR080W, strain dia2, hits give low values",0.972
same,normalized growth,"S. cerevisiae deletion strains, locus YOR083W, strain WHI5, hits give low values",0.882 (active)
same,normalized growth,"S. cerevisiae deletion strains, locus YOR106W, strain vam3, hits give low values",0.881
same,normalized growth,"S. cerevisiae deletion strains, locus YOR136W, strain idh2, hits give low values",1.01
same,normalized growth,"S. cerevisiae deletion strains, locus YOR144C, strain elg1, hits give low values",0.999
same,normalized growth,"S. cerevisiae deletion strains, locus YOR184W, strain ser1, hits give low values",0.941
same,normalized growth,"S. cerevisiae deletion strains, locus YOR231W, strain MKK1, hits give low values",0.873
same,normalized growth,"S. cerevisiae deletion strains, locus YOR265W, strain rbl2, hits give low values",0.983
same,normalized growth,"S. cerevisiae deletion strains, locus YOR270C, strain vph1, hits give low values",0.757 (active)
same,normalized growth,"S. cerevisiae deletion strains, locus YOR290C, strain snf2, hits give low values",0.875
same,normalized growth,"S. cerevisiae deletion strains, locus YOR316C, strain cot1, hits give low values",0.997
same,normalized growth,"S. cerevisiae deletion strains, locus YPL051W, strain arl3, hits give low values",0.907 (active)
same,normalized growth,"S. cerevisiae deletion strains, locus YPL055C, strain LGE1, hits give low values",0.88
same,normalized growth,"S. cerevisiae deletion strains, locus YPL078C, strain atp4, hits give low values",0.863 (active)
same,normalized growth,"S. cerevisiae deletion strains, locus YPL106C, strain sse1, hits give low values",0.793 (active)
same,normalized growth,"S. cerevisiae deletion strains, locus YPL240C, strain hsp82, hits give low values",0.96
same,normalized growth,"S. cerevisiae deletion strains, locus YPL241C, strain CIN2, hits give low values",1
same,normalized growth,"S. cerevisiae deletion strains, locus YPL256C, strain CLN2, hits give low values",0.838
same,normalized growth,"S. cerevisiae deletion strains, locus YPR119W, strain clb2, hits give low values",1.02
same,normalized growth,"S. cerevisiae deletion strains, locus YPR141C, strain kar3, hits give low values",1
same,normalized growth,"S. cerevisiae deletion strains, locus YPR163C, strain tif3, hits give low values",1.02
same,normalized growth,"S. cerevisiae deletion strains, locus YPR167C, strain met16, hits give low values",0.988
same,normalized growth,"S. cerevisiae deletion strains, strain wtn01, hits give low values",0.99
same,normalized growth,"S. cerevisiae strains, strain wild type, hits give low values",0.924
